Test results: PubChem BioAssay (NCATS)
Where “and” joins values, the source holds several entries; their conditions need not be identical. Identical values can stand only once. Inconclusive results are not listed. Calls of active or inactive are those of the source. Calls follow the shape of the dose curve; as a rule, active = well fitted curve in the direction sought with a large enough effect; inconclusive = small, poorly fitted or top-dose-only effect, or another doubt; inactive = no such curve, though single readings can be large; an effect the other way counts as inactive or inconclusive.

Assay: qHTS of pediatric cancer cell lines to identify multiple opportunities for drug repurposing: Confirmatory screen for A673 cells (AID 1347110);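 also: cells exposed to compound for 48 h before the viability read; nearly all actives have a fitted effect of over 65% in size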
Details: A673 Ewing sarcoma cell viability; series mostly up to 45.9 µM
Method in brief: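 Cells plated at 500-1,000/well were treated five hours later with multi-point dilutions up to 46 µM final. After two days, CellTiter-Glo was added and luminescence read.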
Potency is read from the fitted curve at half-maximal effect.

**Q.** For `C[C@@H]1C[C@@H]([C@H](O)CC2CC(=O)NC(=O)C2)C(=O)[C@@H](C)C1`, which Potency is on record?
**A.** Its Potency is 1650 nM (active).

**Q.** For `CN(C)C(=S)SSC(=S)N(C)C`, which Potency is on record?
**A.** Its Potency is 329 nM (active).

**Q.** With `CCCCCCCCC(=O)NCc1ccc(O)c(OC)c1` as the molecule, how does the Potency read?
**A.** The Potency was “inactive”.

Assay: qHTS of pediatric cancer cell lines to identify multiple opportunities for drug repurposing: Confirmatory screen for SJ-GBM2 cells (AID 1347116); also: nearly all actives have a fitted effect of over 60% in size
Details: SJ-GBM2 glioblastoma cells, viability; series mostly up to 45.9 µM
Method in brief: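 Viability measured as metabolically active cells via CellTiter-Glo luminescence following 48 hours of compound exposure, 11-point dilutions in confirmatory testing. 500-1,000 cells/well plated 5 hours before dosing; controls were DMSO and 2.3 µM bortezomib.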

**Q.** With `C[C@@H]1C[C@@H]([C@H](O)CC2CC(=O)NC(=O)C2)C(=O)[C@@H](C)C1` as the molecule, how does the Potency read?
**A.** Its Potency is 2330 nM (active).

**Q.** For `CN(C)C(=S)SSC(=S)N(C)C`, which Potency is on record?
**A.** The Potency was 8270 nM (active).

**Q.** For `CCCCCCCCC(=O)NCc1ccc(O)c(OC)c1`, which Potency is on record?
**A.** The Potency was “inactive”.

Assay: qHTS of pediatric cancer cell lines to identify multiple opportunities for drug repurposing: Confirmatory screen for BT-37 cells (AID 1347117); also: nearly all actives have a fitted effect of over 55% in size
Details: BT-37 pediatric cancer cells, viability; series mostly up to 45.9 µM
Method in brief: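 Cells (500-1,000/well) rested 5 h, then received compounds for 48 h; metabolically active cells were measured by CellTiter-Glo luminescence. Final concentrations spanned up to 46 µM (MIPE, 11-point) or 0.59 nM-46 µM (NPC, 8-point) in primary screens, 11-point in follow-ups.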

**Q.** For `C[C@@H]1C[C@@H]([C@H](O)CC2CC(=O)NC(=O)C2)C(=O)[C@@H](C)C1`, which Potency is on record?
**A.** Its Potency is 1.04 µM (active) and 1.17 µM (active).

**Q.** Which Potency does the source give for `CN(C)C(=S)SSC(=S)N(C)C` here?
**A.** The Potency was 1.04 µM (active).

**Q.** Which Potency does the source give for `CCCCCCCCC(=O)NCc1ccc(O)c(OC)c1` here?
**A.** Its Potency is “inactive”.
